Screening data from PubChem BioAssay.
In the library only some 3.8% were active in any assay of this set; here they are far more common.
S2 tox: cell viability loss in ATXN counter-screen; Potency, µM (series often up to 56.7 µM), most hits filed as cytotoxic; S2 cells (HEK-293 line with an ATXN2-luciferase reporter) viability, CellTiter-Fluor protease fluorescence, 24 h; AID 651635; hit rate 0.49% among 400,000; also: nearly all actives have a fitted effect of over 40% in size
ATXN2 expr inh: inhibitors of ATXN2 expression; Potency, µM (series often up to 57 µM), most hits filed as inhibitors; hit rate 0.72% among 360,000; HEK-293 ATXN2-luciferase reporter, luminescence, 24 h; also: nearly all actives have a fitted effect of over 55% in size
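qHTS (up to 57 uM final) was run with 24 h compound exposure of reporter cells at 37 °C. Each well was multiplexed: SteadyGlo luminescence measured ATXN2-luciferase expression after a fluorogenic Gly-Phe-AFC viability readout (25 uM final).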
TGFb SMAD3 inh: inhibitors of TGF-b signaling; hit rate 1.2% among 410,000; HepG2 CAGA-GFP TGF-b/SMAD3 reporter, GFP fluorescence, 18 h; TGF-beta stimulated, 500 pg/mL final; AID 588855; Potency, µM (titrated, usually from 46.1 µM), hits mostly inhibitors; also: nearly all actives have a fitted effect of over 65% in size
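Inhibition of TGF-beta-driven CAGA-GFP reporter expression in HEPG2 cells is measured by cellular GFP fluorescence after 18 h stimulation with 500 pg/mL recombinant TGF-beta in 1% FBS medium at 37 degrees C.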
HepG2 tox-1: counter-screen for TGF-b inhibitors: cytotoxicity in HepG2 cells | HepG2 CAGA-GFP viability, ATP luminescence, 18 h | hit rate 0.76% among 410,000 | AID 588856 | Potency, µM (highest dose often 46.1 µM), usual class: cytotoxic
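CellTiter-Glo luminescence gave cytotoxicity after 18 hours at 37 degrees C. The cells were HepG2 CAGA-GFP in 1% FBS DMEM, stimulated with 500 pg/mL TGF-beta after compound addition. %Activity was normalised to no-cell wells (complete cell-killing) and DMSO (no toxicity), and curves were fitted and classified.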
A549 viability: kills or reduces viability of A549 cells in Nrf2 counter-screen. A549 ARE-Fluc cells, CellTiter-Fluor viability, 18-24 h. Potency, µM (top dose mostly 46 µM), most hits filed as inhibitors. hit rate 0.16% among 390,000
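A549 ARE-Fluc cells in 5% FBS OPTI-MEM, 5000 cells/well, rested 2 h then exposed to compounds in concentration-response for 18-24 h at 37 °C. Viability by CellTiter-Fluor fluorescence (Ex 405/Em 525) after 30 min; luciferase luminescence (BugLite, 15 min, RT) read afterwards.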
Nrf2 inh: blocks Nrf2 signaling; A549 ARE-Fluc reporter, luciferase luminescence, 18-24 h; Potency, µM (series often up to 46 µM), usual class: inhibitors; hit rate 2.1% among 360,000; AID 504444; also: nearly all actives have a fitted effect of over 60% in size
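A549 ARE_Fluc cells (5000/well, 5% FBS OPTI-MEM) pre-incubated 2 h, then treated with compounds 18-24 h at 37C/5% CO2 in concentration-response. CellTiter-Fluor viability read first; BugLite luciferase luminescence after 15 min at room temperature gives Nrf2 activity.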
TGFb CAGA inh: confirmation of TGF-b signaling inhibitors in HepG2 reporter cells. shares compounds with TGFb SMAD3 inh. HepG2 CAGA-GFP TGF-b reporter, GFP fluorescence, 18 h; cells stimulated with TGF-beta, 500 pg/mL. Potency, µM (top dose mostly 46.1 µM), hits mostly inhibitors. hit rate 63% among 1,600. AID 720534; also: nearly all actives have a fitted effect of over 65% in size
HepG2 tox-2: counter-screen for TGF-b inhibitors: cytotoxicity in HepG2 cells; shares compounds with TGFb SMAD3 inh; HepG2 CAGA-GFP viability, ATP luminescence, 18 h; cells stimulated with TGF-beta, 500 pg/mL; Potency, µM (titrated, usually from 46.1 µM), hits mostly inhibitors; hit rate 27% among 1,600; also: nearly all actives have a fitted effect of over 70% in size
CCL64 TGFb inh: blocks TGF-b signaling in CCL64 reporter cells | shares compounds with TGFb SMAD3 inh | CCL64 CAGA-GFP reporter, TGF-b stimulated, GFP fluorescence, 18 h | Potency, µM (titrated, usually from 46.1 µM), usual class: inhibitors | hit rate 41% among 1,600 | AID 720536; also: nearly all actives have a fitted effect of over 65% in size
COP TGFb inh: validation of TGF-b inhibitors in HepG2 COP promoter reporter | shares compounds with TGFb SMAD3 inh | HepG2 COP-GFP TGF-b reporter, GFP fluorescence, 18 h; cells stimulated by added recombinant TGF-beta | Potency, µM (highest dose often 46.1 µM), most hits filed as inhibitors | hit rate 3% among 1,600 | AID 720537; also: nearly all actives have a fitted effect of over 70% in size
Hits are given with their value; n = inactive; u = inconclusive; x = no result shown. Calls follow the shape of the dose curve; as a rule, active = well fitted curve in the direction sought with a large enough effect; inconclusive = small, poorly fitted or top-dose-only effect, or another doubt; inactive = no such curve, though single readings can be large; an effect the other way counts as inactive or inconclusive.

SMILES | S2 tox | ATXN2 expr inh | TGFb SMAD3 inh | HepG2 tox-1 | A549 viability | Nrf2 inh | TGFb CAGA inh | HepG2 tox-2 | CCL64 TGFb inh | COP TGFb inh
Cc1cccc(CCNC(=O)c2cccc3c2C(=O)N(C2CCCCC2)C3)c1 | n | n | 13µM | n | n | n | 15µM | n | u | n
COc1ccc(CC(=O)N(Cc2nc(-c3ccc(C)cc3)no2)C(C)C)cc1 | u | n | n | n | n | u | x | x | x | x
CC(=O)c1cccc(-c2cnc3c(NC=O)cc(-c4ccccc4F)cn23)c1 | n | u | 6.31µM | n | x | x | 6.51µM | n | 1.46µM | n
CCC(Sc1ncc(S(=O)(=O)c2ccc(Cl)cc2)c(=O)[nH]1)C(=O)Nc1ccc(OC)cc1 (stereo not given) | n | n | n | n | n | n | x | x | x | x
O=C(CSc1c2c(nc3ccc(Cl)cc13)CCCC2)NCCCN1CCOCC1 | x | x | u | n | u | n | x | x | x | x
Cc1cc(C)nc(/N=C(\N)Nc2ccccc2-c2ccccc2)n1 | n | u | 10µM | n | n | u | u | u | u | n
COc1ccc(CC(=O)NNS(=O)(=O)c2ccccc2)cc1OC | n | n | n | n | n | n | x | x | x | x
CCc1ccccc1N(CC)C(=O)c1c(C)oc2ncnc(N3CCOCC3)c12 | x | x | n | n | n | n | x | x | x | x
O=C(Nc1nc2cc3c(cc2s1)OCCO3)c1ccc([N+](=O)[O-])o1 | n | n | u | n | n | n | 0.82µM | 4.1µM | u | n
COc1ccc(N2CCN(S(=O)(=O)c3cc(C)ccc3OC)CC2)cc1 | u | n | n | n | n | n | x | x | x | x
CCCCn1c(NC(=O)c2ccco2)c(S(=O)(=O)c2ccc(C)cc2)c2nc3ccccc3nc21 | x | n | u | n | n | n | n | n | 16.4µM | n
O=C(COc1ccc2ccc(=O)oc2c1)Nc1cccc(S(=O)(=O)N2CCCCC2)c1 | u | n | n | n | n | n | x | x | x | x
Cc1cc([N+](=O)[O-])ccc1NCc1ccccc1[N+](=O)[O-] | u | n | n | n | n | n | x | x | x | x
O=C(Nc1c(Cl)ccc2nsnc12)c1ccc([N+](=O)[O-])o1 | n | n | 10µM | 12.6µM | n | u | 8.2µM | u | u | u
Cc1ccc(-c2ccc(CN3C(C(C)C)C(=O)N(Cc4cn(CCC5OCCO5)nn4)CCS3(=O)=O)cc2)c(C)c1 (stereo not given) | u | u | 11µM | n | x | x | 23µM | u | 23µM | n
O=C(/C(=N\Nc1ccc([N+](=O)[O-])cc1)Sc1nnnn1-c1ccccc1)c1ccccc1 | n | n | 7.9µM | n | n | n | u | 23µM | 21µM | n
Cn1c(C(=O)N2CCCC(C(=O)NCCCSC3CCCCC3)C2)cc2sccc21 (stereo not given) | n | n | 13µM | n | n | u | u | u | u | n
COc1ccn(C2CCCCO2)c(=O)n1 (stereo not given) | n | n | n | n | n | n | x | x | x | x
CC(C)(C)c1ccc(Cn2c(=O)cnc3ccccc32)cc1 | n | u | 10µM | n | n | u | 18µM | u | n | n
